# Screening results deposited in PubChem by National Center for Advancing Translational Sciences (NCATS).
# FMDV antiviral: FMDV antiviral activity by firefly signal | FMDV antiviral cell assay, firefly luciferase signal | Potency, µM (series often up to 57.5 µM), for the others: at the highest dose activity change, negative = inhibition, most hits filed as inhibitors | actives 0.23% (n = 120,000); note: nearly all actives have a fitted effect of over 60% in size
# FMDV Renilla: FMDV antiviral activity by Renilla signal; FMDV replicon cells, Renilla luciferase signal; AID 1745857; Potency, µM (titrated, usually from 57.5 µM), without a hit: top-dose activity change, negative = inhibition, most hits filed as inhibitors; actives 0.32% (n = 120,000); note: nearly all actives have a fitted effect of over 55% in size
# * = called active by the depositor; ? = inconclusive; [ ] = another dose, or the depositor's remark. Compounds with a hit are over-represented: about 0.4% of the library has one in this group of screens. Calls come from the whole dose curve. % is set by controls: 0 for no effect and ±100 for the full control effect; potency is the fitted concentration of half-maximal effect.
SMILES,FMDV antiviral,FMDV Renilla
CCN(CC)S(=O)(=O)c1cc(-c2onc(C)c2C)ccc1OC,-9%,101%
COc1cc(C=O)ccc1O,-1%,2%
COc1cccc(C(=O)/C(=C/c2ccccn2)c2nc3ccccc3o2)c1,-105%,?
COc1ccc(N2CCN(C(=O)CCc3c(C)nc4cc(-c5ccc(OC)cc5OC)nn4c3C)CC2)cc1,-20%,-15%
Cc1nc2cc(NC(=O)c3cc(Cl)cc(Cl)c3)ccc2o1,142%,13%
COc1ccc(OC)c(NC(=O)CSc2nnc(CN3CCCCC3)n2-c2ccc(F)cc2)c1,31%,23%
CC(=O)c1c(C)[nH]c(C(=O)C(C)OC(=O)c2cc(Cl)ccc2F)c1C (centres undefined),19%,16%
CCNC(=O)N1CCN(CCCC(c2ccc(F)cc2)c2ccc(F)cc2)CC1,14%[11.5 µM],?
CCc1c(C)sc(NC(=O)C(F)(F)C(F)(F)C(F)(F)F)c1C#N,?,10µM*
COc1ccc(Nc2cc(C)c3cc(C)ccc3n2)cc1,233%,20%
Cn1c(=O)c2c(nc(NCCO)n2Cc2ccccc2F)n(C)c1=O,13µM*,13µM*
CC1CCCCN1Cc1oc(CO)cc(=O)c1O (centres undefined),15%,12%
Cl/C(=C/c1ccc(Cl)cc1)c1ncc(-c2ccc(Cl)cc2)o1,10%,6%
O=C(Cc1cccc(C(F)(F)F)c1)NC1(c2ccccc2)CCC1,6%,1%
Cc1ccccc1NC(=O)Cn1nnc(C(=O)NCc2cccs2)c1N,100%,56%
O=C(Nc1ccc(F)cc1)C(Sc1cccc[n+]1[O-])c1ccccc1 (centres undefined),10%,89%
COc1ccc(-c2c(C)oc3cc(OS(=O)(=O)c4ccc(C)cc4)ccc3c2=O)cc1,3.2µM*,2.2µM*
COC(=O)C1(NC(=O)c2cc(Cl)ccc2Cl)CCCCCC1,-11%,-5%
Cc1cccc(-c2noc(-c3ccc(N4CCOCC4)c([N+](=O)[O-])c3)n2)c1,-23%,2%
CCS(=O)(=O)c1ccccc1C(=O)N1CCN(c2nc3ccccc3s2)CC1,11µM*,-4%
COc1ccc(C)cc1NS(=O)(=O)c1ccc(-c2cnc(C3CC3)o2)cc1,14µM*,16µM*
Cc1cccc(OCc2nc3c4c(ncn3n2)OC2=C(C(=O)CCC2)C4c2ccco2)c1C (centres undefined),20µM*,?
CCc1ccc(C(=O)Nc2sc(C)c(C)c2C#N)cc1,135%,12%
CCc1c(C)sc(NC(=O)C(F)(F)C(F)(F)C(F)(F)C(F)(F)F)c1C#N,22µM*,25µM*
CC(=O)C1=C(C)Oc2ncn3nc(COc4cccc(C)c4C)nc3c2C1c1ccco1 (centres undefined),-7%,-7%
SMILES,FMDV antiviral,FMDV Renilla
CCc1nn2c(=O)cc(CNc3ccccc3NC(=O)c3ccccc3)nc2s1,7%,-2%
CC(NC(=O)CCc1ccccc1)C1CC2CCC1C2 (centres undefined),11%,10%
Cc1ccccc1CCNC(=O)C(C)C,0%,11%
CC(=O)N1c2ccccc2C(=O)C1N1CCN(c2cccc(C(F)(F)F)c2)CC1 (centres undefined),-22%,-17%
CCc1ccc(CNC(=O)C(=O)c2c(C)[nH]c3ccccc23)cc1,12%,50%
O=c1[nH]c(=O)n(Cc2ccccc2)c2c1C(C(F)(F)F)(C(F)(F)F)N=C(c1cccs1)N2,20µM*,?
Nc1nccnc1C(=O)NCc1cccnc1,-7%,-16%[1.06 µM]
Cc1ccc(C)c(-c2csc(Nc3ccc(S(=O)(=O)Nc4nc(C)cc(C)n4)cc3)n2)c1,-20%,62%
CCOc1ccc(NC(=O)N2CCC3(CC2)Oc2ccccc2C(=O)N3Cc2ccccc2F)cc1,-15%,1%
N#Cc1ccc(NCCNC(=O)C2CCCCC2)nc1,?,32µM*
Cn1nc(CC(=O)Nc2ccc(Cl)cc2)c2ccccc2c1=O,?,2.8µM*
CCCNC(=O)C(C)Sc1nc(CCC)cc(=O)[nH]1 (centres undefined),2%,-4%
O=C(Nc1nc(C23CC4CC(CC(C4)C2)C3)cs1)c1ccc(=O)[nH]c1,10%,-9%
Cc1ccc(-n2nnnc2Sc2nnnn2-c2ccccc2)c(C)c1,?,25µM*
N#Cc1c(NC(=O)c2nn(-c3ccccc3)c(=O)c3ccccc23)sc2c1CCCC2,-4%,1%
O=C(Nc1ccc(Cl)c(C(F)(F)F)c1)c1nn(-c2cccc(Cl)c2)ccc1=O,63%,4%
CCOC(=O)c1ccc(Oc2c(C(F)(F)F)oc3cc(O)ccc3c2=O)cc1,?,25µM*
CCCCNC(=O)c1cc2n(n1)CCCN(Cc1ccc(C)cc1)C2=O,3%,34%
CCc1c(C)nc2nncn2c1NCc1ccc(Cl)cc1,-40%,?
O=C(CSCc1coc(-c2ccc(Cl)cc2)n1)N1CCCCC1,-13%,20µM*
COc1ccc(-c2nc(SCc3cc(=O)c4cccc(Cl)c4[nH]3)n[nH]2)cc1,?,11µM*
O=C(Nc1nc(-c2ccc(Cl)cc2Cl)cs1)C1CCN(C(=O)c2ccco2)CC1,?,35µM*
